Assay [1] has as its target Aldehyde dehydrogenase, mitochondrial (Homo sapiens) (UniProt P05091). The experiment in a line: qHTS for Inhibitors of the Aldehyde Dehydrogenase Family (ALDH2) Confirmatory screens (AID 2061303; active means well fitted inhibition curve with a large enough effect; title and protocol of this record describe different tests; further: nearly all actives have a fitted effect of over 45% in size; further: potency means the concentration at half of the fitted maximal effect). (In general: In qHTS, concentration-response curves come from the screen itself.)
Assay [2] deals with Retinaldehyde dehydrogenase 3 (Homo sapiens) (UniProt P47895). The experiment in a line: qHTS for Inhibitors of the Aldehyde Dehydrogenase Family (ALDH1A3) Confirmatory screens (AID 2061311). Further: nearly all actives have a fitted effect of over 60% in size. Further: potency means the concentration at half of the fitted maximal effect.
Assay [3] concerns the target Retinal dehydrogenase 2 (Homo sapiens) (UniProt O94788). The experiment in a line: qHTS for Inhibitors of the Aldehyde Dehydrogenase Family (ALDH1A2) Confirmation screens (AID 2061314). Further: nearly all actives have a fitted effect of over 65% in size. Further: potency means the concentration at half of the fitted maximal effect.
For assay [4], the target named is Aldehyde dehydrogenase 1A1 (Homo sapiens) (UniProt P00352). In words: qHTS for Inhibitors of the Aldehyde Dehydrogenase Family (ALDH1A1) Confirmatory screens (AID 2061316). Further: nearly all actives have a fitted effect of over 65% in size. Further: potency means the concentration at half of the fitted maximal effect.
Assay [5] has as its target Aldehyde dehydrogenase, mitochondrial (Homo sapiens) (UniProt P05091). In words: qHTS for Inhibitors of the Aldehyde Dehydrogenase Family (ALDH2) Primary screen (AID 2061308). Further: nearly all actives have a fitted effect of over 55% in size.
In assay [6] the target is Retinaldehyde dehydrogenase 3 (Homo sapiens) (UniProt P47895). In words: qHTS for Inhibitors of the Aldehyde Dehydrogenase Family (ALDH1A3) Primary screen (AID 2061315).

Results filed as inconclusive are left out. Calls of active or inactive are those of the source. Unless noted, the call rests on the fitted dose curve; in most records, active means well fitted curve in the direction sought with a large enough effect; inconclusive means small, poorly fitted or top-dose-only effect, or another doubt; inactive means no such curve, though single readings can be large; an effect the other way counts as inactive or inconclusive.

On to `CCc1cc(N2CCOC(c3ccc4cc(OC)ccc4c3)C2)nc(C)n1` (stereo not given), for which the Potency result in assay [1], in assay [2], in assay [3] and in assay [4] was “inactive” in each case.

In the case of `O=C(CN1CCCN(S(=O)(=O)c2ccc(Br)cc2)CC1)Nc1cccc(C(F)(F)F)c1`, the Potency in assay [1] was 1.15 µM (active); in assay [2], 6.47 µM (active); in assay [3] it was 25.1 µM (active); in assay [4] it was 1.45 µM (active).

For the molecule `CC(C)Sc1ncc(Cl)c(C(=O)Nc2nc3ccc(S(C)(=O)=O)cc3s2)n1`, the Potency result in assay [1], in assay [2], in assay [3] and in assay [4] was “inactive” each time.

Take `O=C(Nc1ccc([S+](=O)([O-])Nc2nccs2)cc1)c1ccccn1`: the Potency result in assay [1], in assay [5], in assay [6] and in assay [4] was “inactive” throughout.

Consider `COc1ccccc1Nc1cc2ccccc2c(=O)[nH]1`, for which the Potency result in assay [1] and in assay [3] was “inactive” throughout. Also, in assay [2], the Potency is 0.318 µM (active).

Turning to `Cc1nc(CNc2ncnc3ccc(-c4ccoc4C)cc23)cs1`, the Potency result in assay [1], in assay [5] and in assay [6] was “inactive” throughout.

On to `O=C(Nc1ccc(N2CCOCC2)c(F)c1)Nc1nnc(-c2ccncc2)s1`, for which the Potency result in assay [1], in assay [5] and in assay [6] was “inactive” each time.

For `CN(c1ccccc1)c1ccc(CNc2nn3c(=O)c4ccccc4nc3s2)cc1`, the Potency in assay [1] was 11.2 µM (active); in assay [2], 12.6 µM (active); in assay [4] it was 8.96 µM (active). For the same molecule, the Potency entry in assay [3] and in assay [6] was “inactive” in each case.

In the case of `CCN(CC)c1nc2ccccc2nc1C(=O)Nc1ccc(C(C)=O)cc1`, the Potency entry in assay [1], in assay [2], in assay [3] and in assay [4] was “inactive” throughout.

`COc1ccc(CNC(=O)c2cc3c(=O)n(Cc4ccc(OC)cc4)ccc3nc2C)cc1`: the Potency entry in assay [1], in assay [2], in assay [3] and in assay [4] was “inactive” throughout.

Turning to `CC(C)NC(=O)c1nc(-c2cccnc2)c2cnccn12`, the Potency entry in assay [1] and in assay [4] was “inactive” each time.

Turning to `COc1ccc(S(=O)(=O)N2C[C@@H](Oc3ccccc3)C[C@@H]2C(=O)N2CCOCC2)cc1`, the Potency entry in assay [1] and in assay [3] was “inactive” in each case.

With `Cc1ccsc1CN(C)c1ncnc2ccc(-c3ccoc3C)cc12`, the Potency entry in assay [1] and in assay [6] was “inactive” in each case. Besides, the Potency in assay [3] is 11.3 µM (active).

With `[O-][n+]1onc(-c2ccccc2)c1CO`, the Potency entry in assay [1], in assay [3] and in assay [6] was “inactive” throughout.

`CC(=O)Nc1sc2c(c1-c1nc3ccccc3s1)CCN(Cc1ccccc1)C2`: the Potency entry in assay [1] and in assay [6] was “inactive” in each case. For the same molecule, in assay [2], the Potency is 25.1 µM (active).

For `NC(=O)c1c(NC(=O)c2ccco2)sc2c1CCCC2`, the values for the Potency in assay [1], in assay [3] and in assay [4] were 8.96 µM (active), 10.1 µM (active) and 3.57 µM (active), respectively. Also, in assay [6], the Potency entry was “inactive”.

Take `O=C1c2ccccc2NC(c2ccc(-c3cccs3)o2)N1O` (stereo not given): the Potency is 11.2 µM (active) in assay [1], 7.98 µM (active) in assay [3] and 6.34 µM (active) in assay [4]. In addition, the Potency result in assay [6] is “inactive”.

As to `O=C(OCC#CCSc1nnc(-c2cccc3ccccc23)o1)c1ccco1`, the Potency in assay [1] and in assay [4] was 6.34 µM (active) throughout. In addition, in assay [6], the Potency entry was “inactive”.

Take `O=C(CCC#CCSc1nnc(-c2cccc3ccccc23)o1)c1ccccc1`: in assay [1], the Potency is 20.1 µM (active). In assay [6], the Potency entry was “inactive”.

On to `O=C(NCCN1CCN(c2ccccc2)CC1)Nc1cccc(Br)c1`, for which the Potency result in assay [1] and in assay [3] was “inactive” throughout.

Turning to `COc1ccc(-n2cc(C(=O)Nc3cc(F)ccc3F)c3ccccc3c2=O)cc1`, the Potency result in assay [1] and in assay [3] was “inactive” each time. The Potency in assay [4] is 11.5 µM (active).

As to `COC(=O)c1ccc(NC(=O)CN2CCN(c3ccc(Cl)cc3)CC2)cc1`, the Potency in assay [1] and in assay [3] was 18.2 µM (active) in each case.

As to `CC(C)N1CCc2c(sc(NC(=O)Cc3ccccc3)c2-c2nc3ccccc3s2)C1`, the Potency result in assay [1], in assay [2], in assay [6] and in assay [4] was “inactive” in each case.

`O=S1(=O)N=C(Sc2ccc3c(c2)OCCO3)c2ccccc21`: the Potency result in assay [1] and in assay [6] was “inactive” throughout.

`CC(=O)Nc1sc2c(c1-c1nc3ccccc3s1)CNCC2`: the Potency was 20.1 µM (active) in assay [1] and 8.96 µM (active) in assay [4]. For the same molecule, in assay [6], the Potency result was “inactive”.

`N#Cc1c(-c2cccc(Br)c2)no[n+]1[O-]`: the Potency entry in assay [1] and in assay [6] was “inactive” throughout. Further, the Potency in assay [3] was 3.57 µM (active); in assay [4], 12.7 µM (active).

For `O=C(NC1CC(=O)N(c2ccccc2)C1)c1ccc(S(=O)(=O)N2CCOCC2)cc1` (stereo not given), the Potency entry in assay [1] and in assay [3] was “inactive” throughout.

On to `CCN1c2cc(C(=O)Nc3ccc(C#N)cc3)ccc2C(=O)N2CCCCCC21` (stereo not given), for which the Potency result in assay [1] is “inactive”. In addition, in assay [4], the Potency was 6.47 µM (active).

Turning to `COc1cc(F)ccc1-c1ccnc2nc(Cc3ccc(F)cc3)nn12`, the Potency result in assay [1] and in assay [4] was “inactive” each time.

These data come from PubChem BioAssay (NCATS).
